Screens from PubChem BioAssay.
ERG-DNA inh = inhibitors of human ERG Ets domain-DNA interaction; P11308; fluorescence polarization, His-ERG Ets domain / labelled DNA; Potency, µM (titrated, usually from 76.9 µM), for inactives: at the highest dose FP activity, negative = inhibition, hits mostly inhibitors; 0.028% of 370,000 active; AID 624246; active = well fitted inhibition curve with a large enough effect in the polarisation, with a control signal flat; inconclusive = small, poorly fitted or top-dose-only effect, or effect the other way, or a change in a side signal; inactive = no such curve, though single readings can be large or run the other way; the % refers to the polarisation;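 also: polarization taken with two DNA probes labelled with fluorescein and Texas red; % of control where 0% means no effect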
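His-tagged ERG Ets domain (1 uM in the protein solution; 300mM KCl, 50mM Tris-HCl, 1mM EDTA, 1mM DTT, pH 7.5) received compound, then a probe mix of 5 nM fluorescein-DNA and 100nM Texas-615-DNA. Fluorescence polarization was read for both dyes.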
EPAC2 antagonist = blocks human EPAC2 exchange factor; Q8WZA2; EPAC2 GEF exchange of Rap1B-BODIPY-GDP, fluorescence; Potency, µM (top dose mostly 114 µM), for inactives: at the highest dose activity, negative = inhibition, usual class: inhibitors; 0.18% of 360,000 active; AID 720708; also: % is scaled to controls: 0 for no effect and ±100 for the full control effect; nearly all actives have a fitted effect of over 45% in size
EPAC1 antagonist = antagonists of human EPAC1 | EPAC1 GEF assay, Rap1b-BODIPY-GDP exchange fluorescence | 0.14% of 360,000 active | Potency, µM (doses to about 115 µM), for inactives: at the highest dose activity change, negative = inhibition, actives largely listed as inhibitors;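 also: plate controls were vehicle for no effect and positive control for full effect; nearly all actives have a fitted effect of over 50% in size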
EPAC1 ag = activates human EPAC1 exchange factor. EPAC1 agonist qHTS, biochemical assay; response scale: 100% = response to 6.5 mM cAMP. Potency, µM (highest dose often 154 µM), for the others: at the highest dose activation, most hits filed as activators. 0.073% of 360,000 active; also: nearly all actives have a fitted effect of over 60% in size
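Multi-concentration qHTS readout: loss of Rap1B-bound BODIPY-GDP fluorescence driven by 100 nM EPAC1 with excess GDP (50 uM), monitored kinetically at room temperature; agonist response expressed relative to 6.5 mM cAMP.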
TDP1 block = TDP1 (human) enzyme inhibition; Potency, µM (series often up to 130 µM), for the others: top-dose activity change, negative = inhibition, hits mostly inhibitors; 0.28% of 350,000 active; AID 485290; Q9NUW8; recombinant TDP1, AlphaScreen DNA substrate cleavage; also: % is scaled to controls: 0 for no effect and ±100 for the full control effect; nearly all actives have a fitted effect of over 40% in size
Target sequence (Q9NUW8 whole entry, looked up): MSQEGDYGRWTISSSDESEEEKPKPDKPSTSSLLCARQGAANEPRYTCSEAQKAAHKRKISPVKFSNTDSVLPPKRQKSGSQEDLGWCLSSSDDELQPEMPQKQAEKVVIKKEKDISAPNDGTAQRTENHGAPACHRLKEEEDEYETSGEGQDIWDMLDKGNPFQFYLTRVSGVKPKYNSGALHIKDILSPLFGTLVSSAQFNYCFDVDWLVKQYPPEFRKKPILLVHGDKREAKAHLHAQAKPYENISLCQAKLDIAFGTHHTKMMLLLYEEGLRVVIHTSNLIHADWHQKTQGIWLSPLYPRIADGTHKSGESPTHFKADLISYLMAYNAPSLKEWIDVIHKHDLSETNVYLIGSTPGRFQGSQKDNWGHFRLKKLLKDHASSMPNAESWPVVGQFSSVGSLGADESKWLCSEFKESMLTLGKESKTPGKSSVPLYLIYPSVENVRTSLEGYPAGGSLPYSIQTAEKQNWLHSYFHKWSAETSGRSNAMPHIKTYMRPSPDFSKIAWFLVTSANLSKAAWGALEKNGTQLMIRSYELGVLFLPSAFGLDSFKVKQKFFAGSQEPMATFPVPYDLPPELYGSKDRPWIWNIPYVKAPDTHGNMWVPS
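AlphaScreen read-out: signal falls as enzyme removes the 3' tyrosine-FITC from a 5'-biotinylated DNA oligo (15 nM, 5 min, RT). Enzyme was E. coli-made recombinant Tdp1 at 1 nM, exposed to compound for 15 min beforehand; beads 10 ug/ml, 10 min.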
EPAC2 ag = agonists of human EPAC2 (RAPGEF4); AID 720711; EPAC2 activation, biochemical qHTS; response scale: 100% = 6.5 mM cAMP response; Q8WZA2; Potency, µM (series often up to 154 µM), for the others: top-dose activation, hits mostly activators; 0.079% of 360,000 active; also: nearly all actives have a fitted effect of over 50% in size
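Nucleotide exchange monitored as fluorescence drop when BODIPY-GDP leaves Rap1B. Reaction: 100 nM EPAC2, 250 nM RAP1B-BODIPY-GDP, 50 uM GDP, room temperature, kinetic read over 30 min. Activity expressed relative to 6.5 mM cAMP.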
* hit, by the source's call; ? = inconclusive; . = not tested or not shown. This is a sample that favours compounds with a hit; in the whole collection about 0.54% have one here. Unless noted, calls follow the shape of the dose curve; as a rule, active = well fitted curve in the direction sought with a large enough effect; inconclusive = small, poorly fitted or top-dose-only effect, or another doubt; inactive = no such curve, though single readings can be large; an effect the other way counts as inactive or inconclusive. Potency is read from the fitted curve at half-maximal effect.

SMILES	ERG-DNA inh	EPAC2 antagonist	EPAC1 antagonist	EPAC1 ag	TDP1 block	EPAC2 ag
N#Cc1nc(-c2ccc(OCc3ccc(Cl)cc3)cc2)oc1N1CCCCCC1	.	.	.	.	5%	.
Cc1c(P(=S)(c2ccccc2)c2ccccc2)c2ccccc2n1CCc1ccccc1	.	.	.	.	0%	.
COc1ccc(-n2nc(C(=O)O)c3csc(N)c3c2=O)cc1	.	.	.	.	-14%	.
Nc1c(-c2ccccc2)cc[nH]c1=O	.	.	.	.	5%	.
COc1ccccc1-c1cncnc1-n1ccnc1	.	.	.	.	22µM*	.
COc1ccc(C(=O)N(Cc2ccccc2)Cc2ccccc2)cc1COc1ccc(NC(C)=O)cc1	.	.	.	.	3%	.
Cc1c(N)c(C(C)(C)C)cc(C(C)(C)C)c1[N+](=O)[O-]	.	-18%	-17%	-16%	6%	-1%
Nc1nc(NCc2ccc(F)cc2)c2[nH]cnc2n1	.	.	.	.	2%	.
COc1cc(-c2nnc(COC(=O)c3ccc(C)o3)o2)cc(OC)c1OC	.	3%	-23%	-8%	20µM*	6%
Cc1c(C)c2ccc(OCC(=O)Nc3ccc(S(N)(=O)=O)cc3)c(C)c2oc1=O	0%	22%	71µM*	-3%	-18%	-7%
Cc1ccc(NS(=O)(=O)c2ccc3c(c2)N(C)CCO3)cc1C	.	.	.	.	5%	.
O=C1c2ccccc2S(=O)(=O)c2cc(N3CCC(C(=O)N4CCCCC4)CC3)ccc21	-10%	53%	14%	79µM*	.	25µM*
N#CCC(=O)Nc1ccc(C(=O)OCC(=O)N2CCN(C(=O)c3ccco3)CC2)cc1	18%	7%	-18%	4%	45µM*	2%
CC(=O)Nc1sc2c(c1-c1nc3ccccc3s1)CCN(C(C)C)C2	?	36%	15%	16%	.	63µM*
O=C(CN1C(=O)CCSc2ccc(S(=O)(=O)N3CCOCC3)cc21)Nc1ccccc1Cl	8%	0%	-31%	-1%	-5%	8%
O=C(N/N=C/c1cccnc1)c1cc(-c2ccccc2OCc2ccccc2)n[nH]1	26%	-3%	50µM*	12%	0%	16%
CCCCCCCCCCCCCCCCCCNc1ccn(C2OC(COP(=O)(O)OCC3OC(n4cc(F)c(=O)[nH]c4=O)CC3O)C(O)C2O)c(=O)n1 (configuration not stated)	.	4%	22µM*	-35%	.	9%
COC(=O)c1nc(N2CCN(S(=O)(=O)c3ccc(C)cc3)CC2)c2ccccc2n1	.	.	.	.	2%	.
O=C(Nc1c(-c2ccc3c(c2)OCO3)[nH][nH]c1=O)c1ccccc1	.	?	35µM*	-6%	.	28%
CCN1CCc2c(sc(NC(=S)NC(=O)c3cccc(F)c3)c2C(N)=O)C1	.	.	.	.	8%	.
CC(/C=C1\SC(=S)N(NS(=O)(=O)c2ccc(C)cc2)C1=O)=C\c1ccccc1	10%	35µM*	40µM*	3%	.	-1%
CC(=O)NC(c1ccc(Cl)cc1Cl)c1ccc2cccnc2c1O (configuration not stated)	-3%	20µM*	?	-10%	.	4%
CCn1nc(-c2ccc(C)cc2)nc2c(=O)n(C)c(=O)nc1-2	.	.	.	.	0%	.
COc1nc(C)cc(C)c1S(=O)(=O)c1ccccc1C	-5%	13µM*	-1%	0%	.	0%
O=C(c1ccccc1)c1ccc(O)cc1O	62%	96%	107%	100µM*	3%	100µM*
CCOC(=O)/C(=C\c1ccc(N2CCC(c3ccccc3)=N2)cc1)C(C)=O	0%	169%	11%	?	.	100µM*
